Measurements taken from ChEMBL document CHEMBL2218924, “A broad activity screen in support of a chemogenomic map for kinase signalling research and drug discovery” (Biochem J, 2013).

What was measured:
[1] = target: T1, Serine/threonine-protein kinase 3 (Homo sapiens) (UniProt Q13188); settings: at 1 µM
T1 sequence (whole entry): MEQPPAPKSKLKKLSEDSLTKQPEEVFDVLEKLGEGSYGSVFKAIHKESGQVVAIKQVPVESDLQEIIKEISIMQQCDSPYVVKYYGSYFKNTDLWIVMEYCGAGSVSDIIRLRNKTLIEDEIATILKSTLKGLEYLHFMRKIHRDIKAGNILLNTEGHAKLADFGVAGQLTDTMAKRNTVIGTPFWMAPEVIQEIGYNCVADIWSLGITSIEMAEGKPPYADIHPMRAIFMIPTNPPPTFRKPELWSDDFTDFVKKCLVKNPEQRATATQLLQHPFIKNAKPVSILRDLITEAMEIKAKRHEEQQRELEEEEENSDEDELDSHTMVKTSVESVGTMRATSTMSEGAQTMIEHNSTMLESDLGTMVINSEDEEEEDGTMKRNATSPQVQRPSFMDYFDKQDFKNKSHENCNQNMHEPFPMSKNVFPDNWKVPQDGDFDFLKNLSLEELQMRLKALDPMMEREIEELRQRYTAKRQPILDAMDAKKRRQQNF

[2] = target: T1, Serine/threonine-protein kinase 3 (Homo sapiens); settings: at 10 µM
[3] = target: Serine/threonine-protein kinase 24 (Homo sapiens) (UniProt Q9Y6E0); settings: at 1 µM
Serine/threonine-protein kinase 24 (Homo sapiens), sequence (Q9Y6E0 whole entry, looked up): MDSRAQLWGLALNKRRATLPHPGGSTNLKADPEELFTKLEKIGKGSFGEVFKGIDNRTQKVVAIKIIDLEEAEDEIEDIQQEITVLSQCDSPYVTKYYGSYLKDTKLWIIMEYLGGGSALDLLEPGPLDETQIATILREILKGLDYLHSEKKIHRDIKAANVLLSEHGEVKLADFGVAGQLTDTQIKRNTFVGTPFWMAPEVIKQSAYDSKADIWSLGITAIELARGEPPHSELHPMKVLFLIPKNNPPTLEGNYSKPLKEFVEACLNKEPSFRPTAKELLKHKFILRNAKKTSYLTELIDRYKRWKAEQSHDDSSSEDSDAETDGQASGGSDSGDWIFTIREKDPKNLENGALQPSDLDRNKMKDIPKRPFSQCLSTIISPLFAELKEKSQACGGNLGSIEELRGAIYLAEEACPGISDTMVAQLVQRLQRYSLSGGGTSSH

[4] = target: Serine/threonine-protein kinase 24 (Homo sapiens) (UniProt Q9Y6E0); settings: at 10 µM
[5] = target: MAP kinase-interacting serine/threonine-protein kinase 2 (Homo sapiens) (UniProt Q9HBH9); settings: at 1 µM
MAP kinase-interacting serine/threonine-protein kinase 2 (Homo sapiens), sequence (Q9HBH9 whole entry, looked up): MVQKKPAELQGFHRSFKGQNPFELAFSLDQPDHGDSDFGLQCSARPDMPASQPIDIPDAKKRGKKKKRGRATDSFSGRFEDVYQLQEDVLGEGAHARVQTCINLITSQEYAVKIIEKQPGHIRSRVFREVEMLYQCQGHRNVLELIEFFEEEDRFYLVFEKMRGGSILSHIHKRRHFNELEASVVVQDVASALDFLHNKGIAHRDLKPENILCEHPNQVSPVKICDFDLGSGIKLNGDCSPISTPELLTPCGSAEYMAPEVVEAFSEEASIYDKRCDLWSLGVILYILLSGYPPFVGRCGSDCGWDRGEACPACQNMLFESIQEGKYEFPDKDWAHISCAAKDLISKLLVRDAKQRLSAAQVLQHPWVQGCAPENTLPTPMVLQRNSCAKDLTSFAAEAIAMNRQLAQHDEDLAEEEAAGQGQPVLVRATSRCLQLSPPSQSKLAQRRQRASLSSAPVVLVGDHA

[6] = target: MAP kinase-interacting serine/threonine-protein kinase 2 (Homo sapiens) (UniProt Q9HBH9); settings: at 10 µM
[7] = target: T2, Muscle, skeletal receptor tyrosine-protein kinase (Homo sapiens) (UniProt O15146); settings: at 1 µM
T2 sequence (whole entry): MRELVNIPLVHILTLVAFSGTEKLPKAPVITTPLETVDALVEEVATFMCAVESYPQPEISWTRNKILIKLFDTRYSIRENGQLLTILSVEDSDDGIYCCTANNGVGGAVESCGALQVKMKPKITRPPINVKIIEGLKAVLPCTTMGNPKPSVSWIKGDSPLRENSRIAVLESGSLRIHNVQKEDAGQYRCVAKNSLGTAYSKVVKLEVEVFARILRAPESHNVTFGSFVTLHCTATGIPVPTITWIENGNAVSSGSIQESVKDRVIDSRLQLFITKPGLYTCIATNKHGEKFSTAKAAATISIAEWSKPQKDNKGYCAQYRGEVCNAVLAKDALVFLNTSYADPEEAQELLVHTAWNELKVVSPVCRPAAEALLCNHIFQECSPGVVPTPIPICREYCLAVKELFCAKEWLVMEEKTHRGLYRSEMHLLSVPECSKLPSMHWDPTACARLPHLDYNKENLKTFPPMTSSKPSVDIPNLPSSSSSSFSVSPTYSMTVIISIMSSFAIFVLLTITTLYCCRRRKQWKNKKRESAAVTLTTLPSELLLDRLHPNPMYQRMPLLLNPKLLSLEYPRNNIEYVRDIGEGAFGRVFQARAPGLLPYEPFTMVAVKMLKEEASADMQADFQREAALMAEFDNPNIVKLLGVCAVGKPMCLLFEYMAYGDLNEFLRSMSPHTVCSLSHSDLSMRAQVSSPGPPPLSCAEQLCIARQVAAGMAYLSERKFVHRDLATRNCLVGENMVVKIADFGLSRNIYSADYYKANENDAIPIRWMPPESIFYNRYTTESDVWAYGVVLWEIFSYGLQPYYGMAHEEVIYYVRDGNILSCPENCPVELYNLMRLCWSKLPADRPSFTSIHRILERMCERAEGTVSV

[8] = target: T2, Muscle, skeletal receptor tyrosine-protein kinase (Homo sapiens); settings: at 10 µM
[9] = target: T3, Serine/threonine-protein kinase Nek11 (Homo sapiens) (UniProt Q8NG66); settings: at 10 µM
T3 sequence (whole entry): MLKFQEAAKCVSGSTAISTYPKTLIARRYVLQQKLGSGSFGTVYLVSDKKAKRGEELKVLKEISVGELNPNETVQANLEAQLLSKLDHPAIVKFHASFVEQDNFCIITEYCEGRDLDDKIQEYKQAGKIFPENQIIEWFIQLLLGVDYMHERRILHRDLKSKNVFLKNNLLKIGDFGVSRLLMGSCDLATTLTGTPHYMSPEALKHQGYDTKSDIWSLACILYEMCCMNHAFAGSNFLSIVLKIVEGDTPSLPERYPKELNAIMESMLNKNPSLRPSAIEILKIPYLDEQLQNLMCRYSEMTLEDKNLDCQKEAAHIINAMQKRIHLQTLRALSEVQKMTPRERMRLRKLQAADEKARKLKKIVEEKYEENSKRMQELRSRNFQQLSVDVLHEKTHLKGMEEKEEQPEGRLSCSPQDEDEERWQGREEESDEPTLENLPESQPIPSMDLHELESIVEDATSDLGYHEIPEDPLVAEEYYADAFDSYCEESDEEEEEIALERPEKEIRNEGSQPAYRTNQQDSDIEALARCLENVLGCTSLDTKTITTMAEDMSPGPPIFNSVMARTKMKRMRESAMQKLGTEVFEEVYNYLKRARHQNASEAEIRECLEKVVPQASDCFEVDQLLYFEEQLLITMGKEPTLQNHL

[10] = target: T4, Serine/threonine-protein kinase Nek3 (Homo sapiens) (UniProt P51956); settings: at 1 µM
T4 sequence (whole entry): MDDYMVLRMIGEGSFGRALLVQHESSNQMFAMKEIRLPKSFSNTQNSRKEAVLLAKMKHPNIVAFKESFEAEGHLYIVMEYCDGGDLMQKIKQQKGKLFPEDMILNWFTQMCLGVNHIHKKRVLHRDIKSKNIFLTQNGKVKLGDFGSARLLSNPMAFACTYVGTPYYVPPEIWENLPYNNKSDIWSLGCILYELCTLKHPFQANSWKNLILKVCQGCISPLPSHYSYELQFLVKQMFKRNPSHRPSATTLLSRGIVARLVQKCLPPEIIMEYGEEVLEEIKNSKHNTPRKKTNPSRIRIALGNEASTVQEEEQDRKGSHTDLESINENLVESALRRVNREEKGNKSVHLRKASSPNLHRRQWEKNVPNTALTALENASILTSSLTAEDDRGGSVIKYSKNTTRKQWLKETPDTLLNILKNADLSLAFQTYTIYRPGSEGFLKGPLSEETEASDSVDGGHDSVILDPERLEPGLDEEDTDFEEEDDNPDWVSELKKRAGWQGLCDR

[11] = target: T4, Serine/threonine-protein kinase Nek3 (Homo sapiens); settings: at 10 µM
[12] = target: T5, Tyrosine-protein kinase Mer (Homo sapiens) (UniProt Q12866); settings: at 1 µM
T5 sequence (whole entry): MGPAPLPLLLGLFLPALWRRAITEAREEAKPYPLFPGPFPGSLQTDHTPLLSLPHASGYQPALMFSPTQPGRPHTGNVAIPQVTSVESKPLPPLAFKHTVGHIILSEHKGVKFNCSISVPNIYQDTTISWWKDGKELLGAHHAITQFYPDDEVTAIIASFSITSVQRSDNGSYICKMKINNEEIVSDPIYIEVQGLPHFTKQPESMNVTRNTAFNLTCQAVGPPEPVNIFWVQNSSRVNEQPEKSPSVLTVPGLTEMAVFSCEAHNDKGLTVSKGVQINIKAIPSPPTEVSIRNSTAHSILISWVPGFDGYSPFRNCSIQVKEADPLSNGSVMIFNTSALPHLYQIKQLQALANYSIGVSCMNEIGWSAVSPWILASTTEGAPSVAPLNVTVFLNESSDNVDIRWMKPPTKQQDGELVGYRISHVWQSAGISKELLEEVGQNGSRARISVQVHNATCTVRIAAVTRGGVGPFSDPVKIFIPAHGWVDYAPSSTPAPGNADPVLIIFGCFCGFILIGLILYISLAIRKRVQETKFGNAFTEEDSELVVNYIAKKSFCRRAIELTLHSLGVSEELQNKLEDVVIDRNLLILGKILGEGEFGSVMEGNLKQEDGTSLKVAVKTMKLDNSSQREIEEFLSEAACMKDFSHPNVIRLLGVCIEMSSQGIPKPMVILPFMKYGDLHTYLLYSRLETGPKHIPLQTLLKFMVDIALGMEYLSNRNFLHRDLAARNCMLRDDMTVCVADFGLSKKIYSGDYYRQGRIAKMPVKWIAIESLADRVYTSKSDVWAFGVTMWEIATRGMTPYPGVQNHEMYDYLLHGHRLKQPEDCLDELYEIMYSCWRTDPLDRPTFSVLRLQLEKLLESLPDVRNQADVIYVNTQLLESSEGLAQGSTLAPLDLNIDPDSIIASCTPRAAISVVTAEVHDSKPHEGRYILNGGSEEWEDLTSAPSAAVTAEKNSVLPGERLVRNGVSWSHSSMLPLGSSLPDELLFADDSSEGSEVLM

[13] = target: T5, Tyrosine-protein kinase Mer (Homo sapiens); settings: at 10 µM
[14] = target: Hepatocyte growth factor receptor (Homo sapiens) (UniProt P08581); settings: at 1 µM
Hepatocyte growth factor receptor (Homo sapiens), sequence (P08581 whole entry): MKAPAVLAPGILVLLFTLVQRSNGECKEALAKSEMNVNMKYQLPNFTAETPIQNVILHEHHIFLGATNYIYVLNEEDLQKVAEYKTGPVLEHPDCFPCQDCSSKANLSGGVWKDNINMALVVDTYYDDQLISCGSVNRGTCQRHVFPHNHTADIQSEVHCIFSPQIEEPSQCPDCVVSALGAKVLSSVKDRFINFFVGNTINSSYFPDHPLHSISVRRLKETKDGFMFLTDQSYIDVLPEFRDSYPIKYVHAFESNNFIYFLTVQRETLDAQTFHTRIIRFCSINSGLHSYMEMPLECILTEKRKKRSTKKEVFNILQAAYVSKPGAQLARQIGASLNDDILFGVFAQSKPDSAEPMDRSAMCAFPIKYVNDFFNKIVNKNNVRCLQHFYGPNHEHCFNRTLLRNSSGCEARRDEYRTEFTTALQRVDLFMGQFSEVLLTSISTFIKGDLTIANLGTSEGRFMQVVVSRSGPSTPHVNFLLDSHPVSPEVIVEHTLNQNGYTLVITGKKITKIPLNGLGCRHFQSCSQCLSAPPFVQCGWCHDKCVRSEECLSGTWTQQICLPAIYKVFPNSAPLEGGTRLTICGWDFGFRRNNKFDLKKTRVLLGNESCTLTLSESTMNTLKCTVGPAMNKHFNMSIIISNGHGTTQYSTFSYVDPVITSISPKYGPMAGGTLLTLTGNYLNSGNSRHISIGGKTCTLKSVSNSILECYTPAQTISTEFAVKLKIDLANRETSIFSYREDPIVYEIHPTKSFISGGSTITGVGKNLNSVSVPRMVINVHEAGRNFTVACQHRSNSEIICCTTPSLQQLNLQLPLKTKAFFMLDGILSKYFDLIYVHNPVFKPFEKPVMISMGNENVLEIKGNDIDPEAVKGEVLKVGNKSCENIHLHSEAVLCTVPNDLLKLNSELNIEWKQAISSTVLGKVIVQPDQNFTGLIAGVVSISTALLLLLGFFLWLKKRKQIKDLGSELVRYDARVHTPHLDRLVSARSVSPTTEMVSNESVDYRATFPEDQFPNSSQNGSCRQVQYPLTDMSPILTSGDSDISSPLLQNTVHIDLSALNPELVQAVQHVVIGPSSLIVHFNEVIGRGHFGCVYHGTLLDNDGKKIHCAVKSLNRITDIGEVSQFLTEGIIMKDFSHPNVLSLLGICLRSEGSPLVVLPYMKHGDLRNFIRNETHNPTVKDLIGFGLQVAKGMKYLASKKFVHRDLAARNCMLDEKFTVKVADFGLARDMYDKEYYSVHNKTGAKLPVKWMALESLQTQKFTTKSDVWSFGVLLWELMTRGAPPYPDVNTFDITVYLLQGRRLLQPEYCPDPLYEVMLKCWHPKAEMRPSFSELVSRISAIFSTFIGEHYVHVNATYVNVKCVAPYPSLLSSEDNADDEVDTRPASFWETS

[15] = target: Hepatocyte growth factor receptor (Homo sapiens) (UniProt P08581); settings: at 10 µM
[16] = target: T3, Serine/threonine-protein kinase Nek11 (Homo sapiens); settings: at 1 µM
[17] = target: T6, Serine/threonine-protein kinase Nek2 (Homo sapiens) (UniProt P51955); settings: at 1 µM
T6 sequence (whole entry): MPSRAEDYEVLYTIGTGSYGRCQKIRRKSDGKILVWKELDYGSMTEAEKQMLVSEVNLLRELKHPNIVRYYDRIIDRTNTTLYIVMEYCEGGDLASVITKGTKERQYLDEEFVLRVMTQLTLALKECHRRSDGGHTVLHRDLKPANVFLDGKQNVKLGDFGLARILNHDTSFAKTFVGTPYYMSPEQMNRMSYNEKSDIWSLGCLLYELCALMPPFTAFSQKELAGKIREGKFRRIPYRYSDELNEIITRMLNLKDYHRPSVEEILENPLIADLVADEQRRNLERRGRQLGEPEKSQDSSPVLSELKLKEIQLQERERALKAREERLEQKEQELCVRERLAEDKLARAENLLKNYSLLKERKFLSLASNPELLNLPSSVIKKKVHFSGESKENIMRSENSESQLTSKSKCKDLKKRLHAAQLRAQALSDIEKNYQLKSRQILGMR

[18] = target: T6, Serine/threonine-protein kinase Nek2 (Homo sapiens); settings: at 10 µM
[19] = target: Serine/threonine-protein kinase tousled-like 2 (Homo sapiens) (UniProt Q86UE8); settings: at 1 µM
Serine/threonine-protein kinase tousled-like 2 (Homo sapiens), sequence (Q86UE8 whole entry, looked up): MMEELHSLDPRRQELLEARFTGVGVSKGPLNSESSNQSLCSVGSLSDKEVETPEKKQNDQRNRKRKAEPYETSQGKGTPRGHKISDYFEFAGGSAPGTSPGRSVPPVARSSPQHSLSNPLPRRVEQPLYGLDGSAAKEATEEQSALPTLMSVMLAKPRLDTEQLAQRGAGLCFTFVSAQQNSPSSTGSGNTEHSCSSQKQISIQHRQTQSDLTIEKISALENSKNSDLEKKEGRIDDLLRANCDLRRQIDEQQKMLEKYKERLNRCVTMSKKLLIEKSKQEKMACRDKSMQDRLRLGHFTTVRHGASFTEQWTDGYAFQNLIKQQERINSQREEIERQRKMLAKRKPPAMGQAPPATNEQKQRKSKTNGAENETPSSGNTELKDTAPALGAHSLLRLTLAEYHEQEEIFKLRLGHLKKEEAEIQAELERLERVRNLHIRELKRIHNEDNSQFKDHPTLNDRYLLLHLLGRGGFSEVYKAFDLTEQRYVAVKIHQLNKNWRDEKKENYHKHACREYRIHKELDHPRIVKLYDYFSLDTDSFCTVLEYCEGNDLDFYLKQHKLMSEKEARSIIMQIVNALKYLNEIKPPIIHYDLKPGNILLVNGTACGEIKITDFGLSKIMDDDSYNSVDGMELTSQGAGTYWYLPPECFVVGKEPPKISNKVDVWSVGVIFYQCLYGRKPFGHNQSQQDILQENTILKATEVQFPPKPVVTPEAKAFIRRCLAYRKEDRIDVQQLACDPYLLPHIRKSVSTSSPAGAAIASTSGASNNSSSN

[20] = target: Serine/threonine-protein kinase tousled-like 2 (Homo sapiens) (UniProt Q86UE8); settings: at 10 µM

Compound	residual activity [1] [%]	residual activity [2] [%]	residual activity [3] [%]	residual activity [4] [%]	residual activity [5] [%]	residual activity [6] [%]	residual activity [7] [%]	residual activity [8] [%]	residual activity [9] [%]	residual activity [10] [%]	residual activity [11] [%]	residual activity [12] [%]	residual activity [13] [%]	residual activity [14] [%]	residual activity [15] [%]	residual activity [16] [%]	residual activity [17] [%]	residual activity [18] [%]	residual activity [19] [%]	residual activity [20] [%]
N#CCCc1ccc2c(c1)-c1[nH]c3ccc([N+](=O)[O-])cc3c1CC(=O)N2	27	7	37	12	72	42	68	32	72	79	67	–	–	–	–	–	–	–	–	–
Cc1cc2ncc(-c3ccccc3)nc2cc1C	88	95	65	83	–	–	101	75	93	–	93	107	90	87	134	97	92	105	103	99
CO[C@H]1[C@@H](OC)C[C@H](C)[C@@H](OC)C2=CC(=O)C=C(NC(=O)/C(C)=C/C=C/[C@H](OC)[C@@H](OC(N)=O)/C(C)=C/[C@@H]1C)C2=O	110	102	68	72	104	107	104	85	97	101	76	105	93	114	82	97	95	84	90	95
Oc1ccc(-c2nc(-c3ccc(F)cc3)c(-c3ccncc3)[nH]2)cc1	108	90	93	77	117	94	92	77	66	85	104	110	96	117	37	85	127	99	112	100
CCN(CC)C(=O)c1ccc(Nc2nc(OCC3CCCCC3)c3nc[nH]c3n2)cc1	66	7	63	16	–	44	32	4	41	47	18	15	0	45	9	67	68	11	–	–
COc1cc2ncnc(Nc3ccc(Oc4ccccc4)cc3)c2cc1OC	96	80	111	124	52	16	71	73	105	106	97	53	38	–	–	100	92	96	106	98
CO[C@@H]1[C@H](N(C)C(=O)c2ccccc2)C[C@H]2O[C@]1(C)n1c3ccccc3c3c4c(c5c6ccccc6n2c5c31)C(=O)NC4	3	0	17	7	44	27	32	13	49	102	37	8	6	35	40	47	82	86	–	72
Cc1nc(-c2ccccc2)c(-c2ccncc2)o1	102	96	101	100	106	77	113	94	85	102	114	99	88	128	94	81	103	102	106	103
Cn1cnc2cc3c(Nc4cccc(Br)c4)ncnc3cc21	98	92	78	80	26	13	104	85	106	111	74	79	58	85	68	89	87	109	103	92
c1ccc(-c2n[nH]c3c2oc2ccccc23)cc1	–	–	66	67	80	24	14	0	–	–	–	95	70	87	70	–	91	99	98	86
Oc1ccc(Nc2nc(-c3ccc(Cl)cc3)cs2)cc1	101	76	94	102	96	80	112	91	40	106	111	100	90	138	110	72	116	97	104	103
Cc1cncc2cccc(S(=O)(=O)N3CCCN(C(=O)CN)C[C@H]3C)c12	–	–	61	71	–	72	90	67	86	–	–	79	21	84	123	88	78	92	–	82
O=C1Nc2ccc(Br)cc2/C1=C\c1cc2c([nH]1)CCCC2	46	61	–	77	108	102	61	50	–	102	97	68	45	104	144	–	–	101	107	–
Cc1ccc(NC2=CC(=O)c3sc(C)nc3C2=O)cc1	109	100	78	83	98	110	90	85	75	81	101	98	110	91	118	66	91	89	87	84
COc1cc2ncnc(N3CCN(C(=O)Nc4ccc(Oc5ccccc5)cc4)CC3)c2cc1OC	98	86	98	117	92	64	71	49	115	110	87	97	60	114	–	110	81	82	88	88
